Data taken from paper PMC13494018.
Unmarked numbers belong to inactive results. No rule for the calls is given here.

B1: design_618_d4ffd631-0ea2-432e-ba0f-bd3d6297b2a0_110_dldesign_0_cycle1_af2pred (protein)
chain: AGAAAAEEIRALVDKAIADPATAPEYTARAAEIARAADPRLAGVGQAILAAAERLAAGSPEEAARHAAQMRELTDVVVATLLG
B2: design_617_b3fadc1d-0db4-4da8-8433-818493aa2ab2_944_dldesign_0_cycle1_af2pred (protein)
chain: AEAAAIEQLNTAVEIIESAAKAGERFARAAAGLFITLARQYADVVPKETLTALAERATAAAAPVPAVAERLAAALQEVIEA
B3: design_617_b3fadc1d-0db4-4da8-8433-818493aa2ab2_1608_dldesign_0_cycle1_af2pred (protein)
chain: SEAERIAKAAKEMIEQQKKAGVEGSPVSAEISAKNMEANAKAHSKAIIAADPKTGKKLAKEVKKYAEEAKKEVEEAAKKKLAA
B4: design_617_b3fadc1d-0db4-4da8-8433-818493aa2ab2_1106_dldesign_0_cycle1_af2pred (protein)
chain: GARARMEASIAQARELAAAAVAQAAAVDPAAAAAAAAALDALLAAAEAALAAGDYDAAAAAINAAVTLAIKWMQAAAAA
B5: design_617_b3fadc1d-0db4-4da8-8433-818493aa2ab2_2387_dldesign_0_cycle1_af2pred (protein)
chain: AAAAEGELLGKLIELARRASKLDPETANLILSGLGLYGVDPEAGVKKLLEAAELAKKAGHEELAKEIKELAEKLAAVSAA
B6: design_618_d4ffd631-0ea2-432e-ba0f-bd3d6297b2a0_93_dldesign_0_cycle1_af2pred (protein)
chain: MEEVKALIARAAELLAAAAADPSTAGEKVTEAIRLLAEAAALDPSIAPLANEAMALATRGLVTGPEGLAAAEEATKAVLEAV
B7: design_617_b3fadc1d-0db4-4da8-8433-818493aa2ab2_1885_dldesign_0_cycle1_af2pred (protein)
chain: AEAAKKGEEAVKKAEEAKKKAEAAAAKLPASVADPVKAAADALVASAKAHAEAGNTESAEATAEVLAGMAEGTKARADALAA
B8: design_618_d4ffd631-0ea2-432e-ba0f-bd3d6297b2a0_400_dldesign_0_cycle1_af2pred (protein)
chain: SSSLIDRLTGIALKGLSIAQGVLDKVEAGEATPEEIEEGIKAAEESEKAAKELSKLLAAQPAASEYYKKLAERAKEYKEKLKKALA
B9: design_617_b3fadc1d-0db4-4da8-8433-818493aa2ab2_2293_dldesign_0_cycle1_af2pred (protein)
chain: AEEALKLLKEAKKKAEEALKLAEKGGDPEEIKALVNEALSLATKGSAQAVKHPEIAPLGNAVLGYAVDVAERVEELLKERE
B10: design_617_b3fadc1d-0db4-4da8-8433-818493aa2ab2_977_dldesign_0_cycle1_af2pred (protein)
chain: AQAVQEKAAKALATASEVAEKDQSLVPEATEAMNKASQGVALVVAGNTEEGQKLVEEALKTAEKLKKKLE
B11: design_617_b3fadc1d-0db4-4da8-8433-818493aa2ab2_1081_dldesign_0_cycle1_af2pred (protein)
chain: GEEAAKKAQELVEKIKKLAKEIAAGTAEQAAKLLEEALKYAKEAYKLAAKADPETAAKLSAAANEELAKANRAAIALQRA
B12: design_617_b3fadc1d-0db4-4da8-8433-818493aa2ab2_1083_dldesign_0_cycle1_af2pred (protein)
chain: GDPEASKEALEYAKKAEELVKKAEELKDNPELAKKLIEEAKKHIHLALAEAGKAYPEVAQKVLTTVEKVLEKIKEL
B13: design_617_b3fadc1d-0db4-4da8-8433-818493aa2ab2_1785_dldesign_0_cycle1_af2pred (protein)
chain: EAEEYYKKGKEYSAKGDELYKAGKYEEAIKYYQKAANYYSKASILLTKAGGDQEKIDEANANLAKALENLEKASRALREAREKEEK
B14: design_617_b3fadc1d-0db4-4da8-8433-818493aa2ab2_1528_dldesign_0_cycle1_af2pred (protein)
chain: AQAVLQAASEAMVEAARVGSRASPEDRARLRALLAATSTAAIAAARGDGQAALDQAAALAAELTAAVEAVKARA
B15: design_617_b3fadc1d-0db4-4da8-8433-818493aa2ab2_1373_dldesign_0_cycle1_af2pred (protein)
chain: DAALRFAEAQLRRIERLAAEIIALGGPAWAPEAEALVAEAREALELIKTDPGAGMALLIETIERAYALLAEVRAAAA
B16: design_617_b3fadc1d-0db4-4da8-8433-818493aa2ab2_1686_dldesign_0_cycle1_af2pred (protein)
chain: MEEYLEEAKRFAESVIELSKLLLEGAPYNPALSAASLAALRKQAKARAEEAAKIDPEAAEALEKAAKTAEEAEKKAKALAA
B17: design_618_d4ffd631-0ea2-432e-ba0f-bd3d6297b2a0_318_dldesign_0_cycle1_af2pred (protein)
chain: MEKKEELKKKAEEAIKKLKKLKEEGASPEEINKALAEAVELAKEAAEAGDSETANRLLSEAGRLSIEALKNHAA
B18: design_618_d4ffd631-0ea2-432e-ba0f-bd3d6297b2a0_140_dldesign_0_cycle1_af2pred (protein)
chain: NEDLTKAGEKVVETQRTASEAARTSGDPAVAAEMNAIANAAIKALQAGVATGDYKTALETTEKLLKEAKAKLKEVK
B19: design_617_b3fadc1d-0db4-4da8-8433-818493aa2ab2_2366_dldesign_0_cycle1_af2pred (protein)
chain: GLEKALKELKKVAEATAAAATAADPAMKPTADLLKKAAERAAAGDAETALANLNTILVLADSIAAVDPAAAKKLKEAAEKAIKIAR
B20: design_617_b3fadc1d-0db4-4da8-8433-818493aa2ab2_1817_dldesign_0_cycle1_af2pred (protein)
chain: AEEERMRAAIREIAAAAAAEVEAWAKAHPAADQAEWFAALQAAGEKAAEAMAAIDPRYAPEARALAMALGAGAVQRVKA
B21: design_618_d4ffd631-0ea2-432e-ba0f-bd3d6297b2a0_170_dldesign_0_cycle1_af2pred (protein)
chain: AAAAAAADAEAAALAKGFVEEAKKKIEALLKAGAPEEELLAEASRVAAKAIRTFAALGWNGSHAVAAVKAITEEAKKAIEKLRA
B22: design_617_b3fadc1d-0db4-4da8-8433-818493aa2ab2_820_dldesign_0_cycle1_af2pred (protein)
chain: AEGKALVEQAKALAAQGAAHPQHAAAVAGTLANIGKYLAKLGPEYAKAAADVLNAFAKAVPSVAAQAKAAAAELEKLAKEA
B23: design_618_d4ffd631-0ea2-432e-ba0f-bd3d6297b2a0_165_dldesign_0_cycle1_af2pred (protein)
chain: AAAAAKVAVAAAKSMIKQAKKFLEEGEKSGDLKLVESAKKLAEQAKNLAKFAIANPATKEEGEKLEKEAEEVKKKAEEAEKKIK
B24: design_617_b3fadc1d-0db4-4da8-8433-818493aa2ab2_2360_dldesign_0_cycle1_af2pred (protein)
chain: AAAQAQAQQIVDQTRAAVEEARAMAEDGATAAAAAERAAAVARQASAAIPQALAASPQIAGQLAQVALDATRVEAEARRNAA
B25: design_617_b3fadc1d-0db4-4da8-8433-818493aa2ab2_797_dldesign_0_cycle1_af2pred (protein)
chain: AEELAEEAKKYIEEARKKVTELYNEAGATELAEEANEKLESAREIVESGREHPELLPAAVAFARSVADAQLRKAESLV
B26: design_618_d4ffd631-0ea2-432e-ba0f-bd3d6297b2a0_220_dldesign_0_cycle1_af2pred (protein)
chain: DKEEAVKLAEEGAEVALKLADKRVGAVTAAAFRGLARSIRAAEDPEDIAKIAEVAKGMKAWAEAQLKATA
B27: design_617_b3fadc1d-0db4-4da8-8433-818493aa2ab2_1296_dldesign_0_cycle1_af2pred (protein)
chain: DGEKIQEVLDKAKELYKIAKEIEKKNPEYGKEILKLVQEALSLIAKGNAEEAMKKMEEAEKYAEEVKKKLKEEE
B28: design_617_b3fadc1d-0db4-4da8-8433-818493aa2ab2_836_dldesign_0_cycle1_af2pred (protein)
chain: VTPEEAKKRVEELVEEAIKLAEKADPAEAEKIRKTYETEGPLAAAAVIWAIGNRFAEKPETKEIGERLRELAIEAIRLLLAAAAA
B29: design_617_b3fadc1d-0db4-4da8-8433-818493aa2ab2_1728_dldesign_0_cycle1_af2pred (protein)
chain: GAALAARHGAAAARGALQGTVEEAAAQLANGLKIAAQLAPADGAAYRAAVLAVIAQASPERAAAILALAG
B30: design_617_b3fadc1d-0db4-4da8-8433-818493aa2ab2_2347_dldesign_0_cycle1_af2pred (protein)
chain: AAAEQAAREALQGRALEKMKEYVDKLVALAKETGSEAALEAAQQVASLFTQAIIAAQQDLAAGRAALAQGEALAKAAIAALE
B31: design_617_b3fadc1d-0db4-4da8-8433-818493aa2ab2_943_dldesign_0_cycle1_af2pred (protein)
chain: AEAAQEAAVADMEKAAAIAKKYAELFPSTADALIKAAEDALAAVKANKETAAETAKAGLKALNATIAAAMRQALADSAA
B32: design_617_b3fadc1d-0db4-4da8-8433-818493aa2ab2_1940_dldesign_0_cycle1_af2pred (protein)
chain: MEEYRARAEELLEKAKKAAEGENGVGDVGELAVEMAKLAAEAEKASPEAGAYARAALVEISQLAIEAAKRKAA
B33: design_617_b3fadc1d-0db4-4da8-8433-818493aa2ab2_1384_dldesign_0_cycle1_af2pred (protein)
chain: MEELMEKVKSLGQAAIVAATAAKSAAAAGNTDAARVLLAQARRWLEEAGEAAEKAGEEAKEVYEEVRKVVEAEIAAAEAAIAAA
B34: design_617_b3fadc1d-0db4-4da8-8433-818493aa2ab2_1003_dldesign_0_cycle1_af2pred (protein)
chain: KAAALHAIKVAETLLKKAKEFLEKGKEEGPEYYKMAYATAQSAILVAQGAVEVAKKVSKKLYKKAKKLLEEAKKLAEEAKKLAE
B35: design_617_b3fadc1d-0db4-4da8-8433-818493aa2ab2_1042_dldesign_0_cycle1_af2pred (protein)
chain: MSAAEIIREALKLLKEAAKAAATDPAKAKELADKAIALGKENQGAALLLSNTARNLAATATPEEAAFLLEVAERARAVAEAL
B36: design_617_b3fadc1d-0db4-4da8-8433-818493aa2ab2_1993_dldesign_0_cycle1_af2pred (protein)
chain: PSVEEIGQALLDNLKKTLEEAVKASLEEAKGYAAQAAALYIGAHGASPEYGKQAEEIVKKAIKELEKKDPEKAKILKEAIEKAEALL
B37: design_617_b3fadc1d-0db4-4da8-8433-818493aa2ab2_2043_dldesign_0_cycle1_af2pred (protein)
chain: DLVEKYREEALAEAEKLVKEGVSPEEAAEILMEKAREYFAQAAKASPEVAVKLIAKAEGYALAAKEIRERL
B38: design_617_b3fadc1d-0db4-4da8-8433-818493aa2ab2_1433_dldesign_0_cycle1_af2pred (protein)
chain: GVAEQAIRGLARNTVAAIEAGTLTEEGLEKALELIRGIGEAAGPAARAVAEEAIERVREAWERRKRAEAEAAAA

Target: CD276, Q5ZPR3
Sequence (Q5ZPR3 whole entry): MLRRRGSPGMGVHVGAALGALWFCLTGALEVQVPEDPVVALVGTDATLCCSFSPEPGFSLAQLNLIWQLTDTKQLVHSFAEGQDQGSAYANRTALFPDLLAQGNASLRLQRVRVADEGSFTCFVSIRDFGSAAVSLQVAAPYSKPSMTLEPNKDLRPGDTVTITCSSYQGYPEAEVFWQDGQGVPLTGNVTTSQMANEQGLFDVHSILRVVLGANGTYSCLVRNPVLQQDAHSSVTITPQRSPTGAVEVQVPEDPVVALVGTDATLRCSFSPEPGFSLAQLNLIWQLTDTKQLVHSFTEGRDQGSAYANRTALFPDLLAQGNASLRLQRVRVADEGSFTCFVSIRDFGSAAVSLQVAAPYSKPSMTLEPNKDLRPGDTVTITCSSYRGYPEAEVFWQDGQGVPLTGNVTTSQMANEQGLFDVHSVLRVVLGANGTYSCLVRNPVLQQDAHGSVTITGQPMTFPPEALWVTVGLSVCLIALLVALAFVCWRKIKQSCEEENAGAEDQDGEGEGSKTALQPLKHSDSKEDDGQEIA

Binder	binding in a display sort
B1	not found
B2	not found
B3	not found
B4	not found
B5	not found
B6	not found
B7	not found
B8	not found
B9	not found
B10	not found
B11	not found
B12	not found
B13	not found
B14	not found
B15	not found
B16	not found
B17	not found
B18	not found
B19	not found

Binder	binding in a display sort
B20	not found
B21	not found
B22	not found
B23	not found
B24	not found
B25	not found
B26	not found
B27	not found
B28	not found
B29	not found
B30	not found
B31	not found
B32	not found
B33	not found
B34	not found
B35	not found
B36	not found
B37	not found
B38	not found
